An excerpt weighted towards active compounds, which were near 5.1% of everything screened.
S1P4 agonist: human S1P4 receptor agonism; O95977; S1P4-expressing cell line, agonist reporter assay; activation, % at 4.98 µM; 0.35% of 220,000 active; AID 1509; in the data active means activation above about 11%;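 further: 0% = DMSO vehicle and 100% = reference agonist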
S1P3 antag: antagonists of human S1P3 receptor; 0.27% of 170,000 active; CHO S1P3 NFAT-BLA reporter, FRET fluorescence, antagonist mode; Q99500; inhibition, % at 4.98 µM;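 active means inhibition above the plate cutoff, the mean inhibition of test wells on that plate plus 3 SD, cut at about 28% in these data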;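 further: cells challenged with S1P at its EC80 of 0.8 µM; blue over green emission ratio from cleaved BLA substrate after 4 h stimulation; 0% = S1P-stimulated wells and 100% = unstimulated DMSO-only wells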
RAM network inh: yeast RAM network inhibition. 1.8% of 190,000 active. S. cerevisiae dse1pr::URA3 reporter, 5-FOA growth OD615, 2 d; analog-sensitive cbk1-as2 kinase mutant strain. inhibition, % at 50 µM;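 active means inhibition above a set limit, 3 SD over mean compound inhibition, cut at about 8.4% in these data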;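 further: 0% = DMSO-only wells with no growth and 100% = 10 µM 1-NA-PP1 full growth; inhibition rescues growth on 5-FOA so higher OD means more RAM inhibition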
S1P4 antag: human S1P4 receptor antagonism; AID 1510; 0.26% of 220,000 active; O95977; inhibition, % at 4.98 µM; S1P4-expressing cells, antagonist mode, reporter read-out; in the data active means inhibition above about 29%;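 further: 0% = wells stimulated with agonist and 100% = vehicle wells without agonist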
Cl transport mod: modulators of human KCC2 chloride dependent transport | Q9H2X9 | KCC2 cells, thallium flux FluoZin-2 fluorescence | B-score of Tl+ flux slope (higher = more flux/activation; lower = inhibition) at 10 µM | 2.2% of 190,000 active;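 active means thallium flux slope and its plate-corrected score both differing from the plate sample mean at a set confidence after two filtering rounds, in either direction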;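 further: slope of fluorescence scaled to starting intensity during 10 to 20 s after thallium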
ROMK mod: modulates human ROMK potassium channel activity; AID 1918; P48048; Tet-inducible ROMK, thallium flux fluorescence; actives lie on both sides; 2% of 130,000 active; B-score at 10 µM;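 active means signal ratio slope over the read window, or its plate-corrected B-score, at least 3 SD from the plate mean, either direction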;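 further: B-score of the F/F0 ratio slope over 7 to 12 s after thallium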
Target sequence (P48048 whole entry, looked up): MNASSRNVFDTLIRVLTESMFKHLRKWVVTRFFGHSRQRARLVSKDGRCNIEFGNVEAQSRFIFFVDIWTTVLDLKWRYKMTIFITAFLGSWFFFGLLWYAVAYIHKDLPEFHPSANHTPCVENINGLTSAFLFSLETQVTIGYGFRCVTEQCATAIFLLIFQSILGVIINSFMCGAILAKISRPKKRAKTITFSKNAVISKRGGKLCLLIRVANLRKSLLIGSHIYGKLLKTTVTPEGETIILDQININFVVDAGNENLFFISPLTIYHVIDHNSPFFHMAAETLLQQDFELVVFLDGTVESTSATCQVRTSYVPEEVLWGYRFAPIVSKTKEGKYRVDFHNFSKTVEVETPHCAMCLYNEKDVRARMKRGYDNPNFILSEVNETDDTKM
* marks the source's active call; other numbers are inactive results; / = no result given.

SMILES | S1P4 agonist | S1P3 antag | RAM network inh | S1P4 antag | Cl transport mod | ROMK mod
N/C(=N\OC(=O)C1CC1)c1ccc([N+](=O)[O-])s1 | 2 | -11 | / | 7 | 0.46 | /
CCOC(=O)c1cnc(SC)nc1Oc1cccc(NS(=O)(=O)c2ccc(Cl)cc2)c1 | 0 | / | 9.2* | -2 | / | /
COc1ccc(C2Nc3cc(OC)ccc3-n3cccc32)cc1 (centres undefined) | 2 | 0 | / | -1 | 0.24 | /
Cc1ccc2nc(C)c(C(=O)NN=C3CCN(C)CC3)n2c1 | 2 | -11 | 1 | -3 | 0.99 | 0.81
Cc1cccc(NC(=O)c2nc[nH]c2C(=O)NCC(=O)OC(C)(C)C)c1 | / | / | / | / | 0.13 | /
CCC(C)NC(=O)CS(=O)(=O)Cc1nc(-c2cccc(OC)c2)oc1C (centres undefined) | 1 | 85* | 1 | -8 | 0.46 | /
O=C(Oc1ccc(Br)cc1C(=S)N1CCCC1)c1ccccc1Cl | 1 | / | 8 | -10 | / | /
C/C(CC(=O)N1CCN(C=O)CC1)=N\NC(=O)c1cc2ccccc2cc1O | -1 | -10 | 2 | 1 | 0.02 | 0.026
COc1ccc(-c2csc(CCn3nc(C)cc3C)n2)cc1 | -1 | 0 | -1 | -12 | 0.35 | -0.98
COC(=O)c1ccc(Cl)c(-c2ccc(/C=N/NC(=O)Nc3ccccc3)o2)c1 | 1 | / | 9.0* | 1 | -0.29 | -0.0028
CCOc1ccc(NC(=S)N=Nc2c(O)[nH]c3ccccc23)cc1 | 1 | -17 | 8 | -10 | 4.4* | 1.2*
CCC(C)n1c(SCc2ccc([N+](=O)[O-])cc2)nc2ccsc2c1=O (centres undefined) | -1 | 10 | 9.6* | 8 | -2.7 | 1.8
COc1ccc2nc(N3C(=O)/C(=C/c4ccccc4)NC3=S)sc2c1 | 2 | -5 | 8 | -23 | 76* | /
COc1cccc(-c2nc(CS(=O)(=O)CC(=O)NCCCN3CCc4ccccc4C3)c(C)o2)c1 | 0 | 14 | 2 | -12 | -3.9* | /
Cc1cc(C)n(CCc2nc(-c3ccc(-c4ccccc4)cc3)cs2)n1 | 0 | 2 | 8.7* | 2 | -0.042 | 0.36
N#Cc1cc(-c2ccccc2)cnc1Sc1ccccc1 | 0 | / | 9.2* | -2 | 0.067 | /
O=C(COC(=O)c1cccc2ccccc12)NCCCc1ccccc1 | 0 | -2 | 11* | 2 | -0.2 | -0.025
CCCCCCCCNC(=O)/C(C#N)=C/c1ccc2c(c1)OCCO2 | -2 | -14 | 9.4* | -7 | -1.1 | /
CCc1cc(=O)oc2cc(OCC(=O)O)c(Cl)cc12 | 0 | -16 | 2 | -20 | 0.95 | /
CC(C)C(=O)Nc1nc2cc3c(cc2s1)OCO3 | 1 | / | 2 | -5 | / | /
CCN(c1ccccc1)c1nc2ccsc2c(=O)s1 | 1 | / | 8.5* | 2 | 0.17 | /
COc1ccc(-c2nnn(CC(=O)N(Cc3ccco3)C(C(=O)NCC3CCCO3)c3ccco3)n2)cc1 (centres undefined) | 1 | -13 | -1 | -13 | -0.79 | /
COC(=O)c1ccc(-n2c(C)cc(C(=O)COC(=O)CC3Sc4ccccc4NC3=O)c2C)cc1 (centres undefined) | 0 | 0 | 8.8* | -26 | -1.1 | -0.084
Cc1nnc(N)s1 | 0 | -10 | / | -4 | 0.68 | -1.3
Cc1ccc(C2CC(c3ccccc3)=NN2C(=O)CSc2nnc(-c3ccncc3)n2C)o1 (centres undefined) | 0 | 5 | 1 | -9 | 0.29 | /
SMILES | S1P4 agonist | S1P3 antag | RAM network inh | S1P4 antag | Cl transport mod | ROMK mod
O=C(NCCc1ccccc1)c1cc2sccc2n1Cc1ccccc1 | -1 | / | 4 | -5 | 0.91 | /
NC(Cc1ccccc1)C(O)(c1ccccc1)c1ccccc1 (centres undefined) | 0 | -3 | 2 | -17 | -0.015 | -1.4
CCOC(=O)c1c(NC(=O)C(Sc2ccccc2)c2ccccc2)sc(C(N)=O)c1C (centres undefined) | 4 | / | 4 | -28 | 0.31 | /
Oc1ccc(Nc2nc(N3CCCC3)c3ccccc3n2)cc1 | 0 | 2 | 2 | -18 | / | -4.8*
CCN(CC)c1ccc(/C=C2/C(=O)c3ccc(C(=O)O)cc3C2=O)cc1 | -2 | -5 | 9.9* | -5 | 0.54 | /
COc1ccc(Nc2nc(N/N=C/c3ccc(N(C)C)cc3)nc(C)c2[N+](=O)[O-])cc1 | 4 | 8 | 10.0* | -6 | 0.38 | 0.076
CC1CCN(CC(CS(=O)(=O)c2ccc([N+](=O)[O-])cc2)N2CCC(C)CC2)CC1 (centres undefined) | -2 | -3 | / | -1 | -0.55 | /
Oc1cccc(NC(=S)N=Nc2c(O)[nH]c3ccccc23)c1 | -1 | 9 | / | -5 | -0.6 | 0.18
COC(=O)c1nc(N)sc1-c1ccc(Cl)c(Cl)c1 | 1 | -11 | / | -20 | / | /
CCCCOc1ccc(/C=C/C(=O)NC2=Nc3ccccc3NC(C)=C2C(=O)OCC)cc1OC | -1 | 3 | 3 | -7 | -0.18 | -0.29
Oc1c(C=C2N=c3ccccc3=N2)sc(=S)n1-c1ccccc1 | 0 | -2 | 0 | -23 | 0.17 | 0.23
COc1ccc(/C=C/C(=O)Nc2cc(C)nn2-c2nc3ccccc3n2Cc2cccc([N+](=O)[O-])c2)cc1 | 2 | -13 | 8.9* | -6 | 0.93 | -0.028
O=S(=O)(NCC(Nc1ccc(Cl)cc1)c1ccccc1)c1ccc(Cl)cc1 (centres undefined) | 0 | -8 | 9.0* | 4 | 0.00016 | 0.21
Cc1cc(C)cc(C(=O)/C=C2\NC(=O)CS2)c1 | -3 | -5 | 1 | 3 | 6.4* | /
CCN(CC)S(=O)(=O)c1ccc2c(c1)nc(CCC(=O)Nc1ccc3c(c1)OCO3)n2CC | -1 | 7 | 3 | -19 | -0.94 | 0.14
COC(=O)c1c(NC(=O)Cc2cccs2)sc(C(=O)N2CCCCC2)c1C | 2 | 27 | 10* | -4 | -0.75 | -1.4
COc1cccc(NC(=O)CSc2nnc(-c3cc(C)n(-c4ccccc4)c3C)o2)c1 | 0 | 0 | 9.3* | -3 | 0.089 | /
COc1ccc(CNC(=O)CN(C(=O)CCC(=O)Nc2ccccn2)c2cccc(C)c2)cc1 | 2 | 1 | 10* | -18 | -0.59 | 0.13
CN(C)/C=C(\C=N\OCc1ccc(Cl)cc1Cl)C(=O)Nc1ccc(Cl)c(Cl)c1 | -1 | / | 11* | 3 | / | /
CCCSc1nc(N2CCCC2)c2c(c1C#N)CC(C)(C)OC2 | 2 | / | 8.5* | -12 | -0.52 | -0.42
COc1cc(OC)cc(C(=O)N[C@H](C(=O)OCC(=O)Nc2ccc(C(C)C)cc2)C(C)C)c1 | -2 | -4 | 8.5* | 2 | -1.3 | /
COc1ccc(-c2nc(C#N)c(NCc3cccnc3)o2)cc1OC | -1 | / | -1 | 8 | 0.0069 | /
COc1ccc(Cn2nnnc2C(C(C)C)N2CCc3ccccc32)cc1 (centres undefined) | -1 | 5 | 11* | 18 | -0.4 | /
CC(=O)Nc1cccc(NC(=O)c2cc(-c3cccnc3)nc3ccc(Cl)cc23)c1 | -1 | -9 | 9.3* | -2 | -0.19 | 0.29
Cc1noc(C)c1COC(=O)c1cc(F)c(F)cc1Cl | -1 | 2 | 1 | -22 | -0.98 | /
CC(=O)Nc1ccc(NC2=Nc3ccccc3N3C2=Nc2c(c(C)nn2-c2ccccc2)C3c2ccccc2)cc1 (centres undefined) | -1 | / | 9.4* | 5 | 0.16 | /
COc1ccc(N(CC(=O)N/N=C/c2ccc3c(c2)OCO3)S(=O)(=O)c2ccccc2)cc1 | -1 | -2 | 9.2* | 2 | 0.8 | 0.42
